Laboratory results reported in PubChem BioAssay AID1662 (Broad Institute, 2009).
Screen size: about 300,000 compounds; about 4,000 (1.3%) were called active.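 The calls were made as follows: active = mean replicate score, as percent of positive control median, at least 50; inconclusive = mean below 50 but one replicate at or above 50; inactive = mean and every replicate below 50.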 What follows is part of a selection rich in actives, with near analogues and random picks from the rest.

Test: kanamycin survival loss of SKKanGAS strain – BacTiter-Glo luminescence, streptokinase expression inhibitor project, primary screen (AID 1662);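 also: strain carries kanamycin resistance gene driven by streptokinase promoter and grows in 40 µg/ml kanamycin; loss of luminescence reflects streptokinase promoter inhibition or plain growth inhibition; 0% = median of DMSO wells and 100% = positive control at its reference dose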
Conditions: S. pyogenes SKKanGAS, kanamycin growth, 6 h, at 7.5 µM, hits give high values

| SMILES | inhibition |
| --- | --- |
| CCOC(=O)c1c(-c2ccccc2)oc2cc(Br)c(O)c(C=O)c12 | 56.9% (active) |
| CCCCc1nc(NCCN)c(C#N)c2c1CSC(C)(C)C2 | -15.3% (inactive) |
| Oc1ccc(/C=N/Nc2ccc(C(F)(F)F)cn2)cc1O | -9.78% (inactive) |
| CC1=NNC(=O)C1CCC(=O)N/N=C\c1cccc(Cl)c1 (centres undefined) | 4.3% (inactive) |
| CCOCCCNC(=S)N1CCC(NC(=O)C2CCCCC2)CC1 | -0.571% (inactive) |
| Nc1c(Cl)cc(-c2csc(N3CCCC3c3nc4cc(Cl)c(Cl)cc4n3CCOCCO)n2)cc1Cl (centres undefined) | 62.1% (active) |
| Cc1cc(C(=O)CCC(=O)NNC(=O)c2ccccc2O)c(C)s1 | 12.7% (inactive) |
| CC1(C)S[C@@H]2[C@H](N=CN3CCCCCC3)C(=O)N2[C@H]1C(=O)O | -7.68% (inactive) |
| COc1ccc(-c2n[nH]c(C)c2-c2ccccc2OC)c(O)c1 | 1.39% (inactive) |
| Cc1ccc(N=C2SCCCN2C(=O)c2cccc(N3C(=O)CCC3=O)c2)cc1Cl | 1.34% (inactive) |
| COc1ccc(-n2cc(-c3ccccc3)c3c(=S)nc[nH]c32)cc1 | 54.1% (active) |
| Cc1ccc(-n2[nH]c(C)c(/C=N/NC(=O)c3cccc([N+](=O)[O-])c3)c2=O)cc1C | 91.5% (active) |
| Oc1ccc(N=Nc2nccs2)c(O)c1 | 3.07% (inactive) |
| CC(=O)Nc1ccc(S(=O)(=O)Nc2nc(-c3ccc(C(C)(C)C)cc3)cs2)cc1 | 0.664% (inactive) |
| CCCCN=C1C([N+](=O)[O-])=CC=C2C1=NC1(CCCCC1)N2O | 2.56% (inactive) |
| CC(C)S(=O)(=O)c1csc(NC(=O)Nc2ccc(Cl)cc2)c1Cl | 60% (active) |
| CC(C)NC(=S)NN=C1CCCCCCCCCCC1 | 63.8% (active) |
| O=C(NCc1ccccc1)C(c1ccco1)N(C(=O)c1csnn1)c1ccccc1F (centres undefined) | 1.53% (inactive) |
| COC(CNC(=O)c1ccc2c(c1)ncn2-c1cc(C)cc(C)c1)OC | 0.722% (inactive) |
| COc1ccc(Cl)cc1NC(=O)CN(C)Cc1ccc(OC)c(OC)c1 | 19.7% (inactive) |

| SMILES | inhibition |
| --- | --- |
| Cc1cccc(OCC(=O)NC2CC(C)(C)NC(C)(C)C2)c1 | 1.54% (inactive) |
| O=c1[nH]c(CSc2ccccc2)nc2c1oc1ccccc12 | -3.16% (inactive) |
| O=C(CN1C(=O)S/C(=C\c2ccccc2F)C1=O)NCCCn1ccnc1 | 2.35% (inactive) |
| Cc1ccsc1C(=O)OCC(=O)c1cc(C)n(CC2CCCO2)c1C (centres undefined) | 9.42% (inactive) |
| CCCCCCSc1nsc(N)n1 | 5.66% (inactive) |
| COCc1c(C(=O)OCc2c(C)noc2C)oc2ccccc12 | 2.6% (inactive) |
| Cc1cc(N2C(=O)C(O)=C(C(=O)c3ccc(C)o3)C2c2ccc(OCc3ccccc3)cc2)no1 (centres undefined) | 106% (active) |
| C=CCOc1cccc(C2C(C(=O)c3ccc(C)o3)=C(O)C(=O)N2c2nnc(C)s2)c1 (centres undefined) | 7.43% (inactive) |
| Cc1cc(N=Nc2ccc3ccccc3c2)ccc1O | 81.9% (active) |
| Cc1cccc(NC(=O)C2CCN(C(=O)NC3CCCCC3)CC2)c1 | 3.22% (inactive) |
| CN1CCN(c2ccc(S(=O)(=O)Nc3ccccc3)cc2[N+](=O)[O-])CC1 | -10.6% (inactive) |
| COc1ccc(S(=O)(=O)N2CCCCC2)cc1NC(=O)C1CC(=O)N(c2ccc3c(c2)OCCO3)C1 (centres undefined) | 14.5% (inactive) |
| CC(CC(=O)Nc1cc(C(F)(F)F)ccc1Cl)c1ccccc1 (centres undefined) | 24.4% (inactive) |
| COC(=O)c1ccc(C(=O)OC)c(NC(=S)N2CCN(c3cc(Cl)ccc3C)CC2)c1 | 14.5% (inactive) |
| Cc1cc2c(c(=O)n1C)C(C(C)C)C(C#N)=C(N)O2 (centres undefined) | -0.711% (inactive) |
| COc1cccc(N2CC(NS(=O)(=O)c3ccc(Cl)cc3)CC2=O)c1 (centres undefined) | 3.83% (inactive) |
| O=C(N/N=C/c1cccc([N+](=O)[O-])c1)c1ccncc1 | 1.34% (inactive) |
| CC(CNc1ccc([N+](=O)[O-])cc1)NC(=O)c1ccccc1Br (centres undefined) | -0.0993% (inactive) |
| CCOc1ccccc1Nc1ccc2nonc2c1[N+](=O)[O-] | -0.208% (inactive) |
| COc1ccccc1C(C)NC(=O)Cc1ccsc1 (centres undefined) | 5.44% (inactive) |

| SMILES | inhibition |
| --- | --- |
| COCc1cc(=O)n2[nH]c(C)c(-c3ccccc3)c2n1 | -14.5% (inactive) |
| CCOP(=O)(OCC)C(Nc1cccc(C)c1)c1ccc(F)cc1 (centres undefined) | -2.54% (inactive) |
| COc1ccccc1Oc1nc(-c2cccnc2)nc2ccccc12 | 5.74% (inactive) |
| O=C(NC(Cc1c[nH]c2ccccc12)C(=O)N/N=C/c1ccc(Br)cc1)c1cccs1 (centres undefined) | 66.8% (active) |
| CN(C)CCn1c2c(c(SCC(=O)NCc3ccccc3)nc1=O)CCC2 | -2.81% (inactive) |
| CCOC(=O)c1[nH]cnc1C(=O)Nc1ccccc1C | 10.7% (inactive) |
| COc1ccc(CC(=O)NCC(=O)N/N=C/c2cc(Br)ccc2OC)cc1 | 4.99% (inactive) |
| Cc1ccc(OCCCCc2c(C)n[nH]c2C)cc1 | 87.2% (active) |
| Cn1ccc(NC(=O)Nc2ccc(Cl)cc2)n1 | -3.73% (inactive) |
| O=C(CSc1nc(O)c(Cc2ccccc2)c(=O)[nH]1)Nc1nc2c(s1)CCCC2 | 28.8% (inactive) |
| CCCCN(CC)C(=S)Nc1ccc2nc3n(c(=O)c2c1)CCCCC3 | 2.4% (inactive) |
| CCOC(=O)c1c(-c2ccccc2)oc2ccc(OCC(N)=O)cc12 | -10.7% (inactive) |
| CCOC(=O)N1CCN(S(=O)(=O)c2ccc(OC)cc2)CC1 | -0.833% (inactive) |
| CCc1nc(NCCO)c(C#N)c2c1CCCC2 | -3.02% (inactive) |
| CCOc1cc(NC(=O)CCl)c(OCC)cc1NC(C)=O | -2.78% (inactive) |
| COc1ccccc1-c1n[nH]c2c1[C@H](C)CC[C@H]2C(C)C | 91.1% (active) |
| Cc1ccc(Oc2nc(-c3ccccn3)nc3ccccc23)cc1 | 76.2% (active) |
| COc1ccc(Sc2nc(-c3ccccc3)ncc2OC)cc1 | 0.835% (inactive) |
| CC1=C2C(=O)OC(c3ccoc3)C2(C)CCC1 (centres undefined) | -13.7% (inactive) |
